# Screening results: PubChem BioAssay, National Center for Advancing Translational Sciences (NCATS)
# Shown are actives, neighbours in structure and some others; about 17% of the full set was active somewhere.
# TDP1 cell CPT: DT40-hTDP1 cell growth loss with CPT. chicken DT40 Tdp1-/-;hTDP1 cells + 20 nM CPT, ATP luminescence, 48 h. 12% of 420,000 active. AID 686979. Potency, µM (top dose mostly 46.2 µM), for the others: at the top dose activity change, negative = growth inhibition, usual class: inhibitors; also: % is scaled to controls: 0 for no effect and ±100 for the full control effect; nearly all actives have a fitted effect of over 55% in size
#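 Chicken DT40 Tdp1-/- cells stably complemented with human TDP1 were seeded at 400 cells/well in medium containing 20 nM camptothecin, exposed to pin-transferred compounds, and grown at 37 °C for at least 48 hr. Viability was read as ATP luminescence.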
# HT1080NT lethal: kills 2HG-producing HT-1080-NT fibrosarcoma cells | HT-1080-NT fibrosarcoma viability, CellTiter-Glo ATP luminescence, 48 h | Potency, µM (highest dose often 46.1 µM), for the others: at the highest dose activity, negative = less viability, most hits filed as cytotoxic | 1.6% of 360,000 active | AID 686970;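 also: NT is the 2HG producing partner of a matched IDH1 knockdown line; 0% = DMSO-treated cells and -100% = media-only wells without cells; nearly all actives have a fitted effect of over 55% in size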
#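 750 cells/well, RPMI + 5% FBS; 2 h settle, compound pin-transfer, 48 h at 37 degrees C. CellTiter-Glo 10 min RT, luminescence. Normalized to DMSO and media-only wells.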
# TGFb inhibitor: TGF-b pathway inhibition; 1.2% of 410,000 active; Potency, µM (top dose mostly 46.1 µM), inactives show at the top dose activity, negative = inhibition, usual class: inhibitors; HepG2 CAGA-GFP TGF-b/SMAD3 reporter, GFP fluorescence, 18 h; TGF-beta stimulated, 500 pg/mL final; also: % is scaled to controls: 0 for no effect and ±100 for the full control effect; nearly all actives have a fitted effect of over 65% in size
#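 GFP signal (ex488/em500-530) from TGF-beta-stimulated HEPG2 CAGA-GFP cells, 500 pg/mL final, 18 h at 37 degrees C in DMEM plus 1% FBS, normalized to unstimulated and DMSO-stimulated controls.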
# HT1080 IDH1KD tx: kills HT-1080 cells with IDH1 knockdown | HT-1080 IDH1 knockdown viability, ATP luminescence, 48 h | 2% of 360,000 active | Potency, µM (top dose mostly 46.1 µM), without a hit: at the top dose activity, negative = toxicity, actives largely listed as cytotoxic | AID 686971;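 also: 0% = DMSO wells and -100% = cell-free medium wells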
#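 Viability of IDH1-knockdown HT-1080 fibrosarcoma cells was assessed by CellTiter-Glo after 48 h at 37 °C with titrated compound; concentration-effect curves were classified by fit quality and response size.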
# HepG2 viability: counter-screen for TGF-b inhibitors: cytotoxicity in HepG2 cells; 0.76% of 410,000 active; HepG2 CAGA-GFP viability, ATP luminescence, 18 h; AID 588856; Potency, µM (series often up to 46.1 µM), without a hit: at the top dose activity change, negative = cytotoxicity, actives largely listed as cytotoxic
#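 HepG2 CAGA-GFP cells (1000/well, DMEM with 1% FBS) received compound, then TGF-beta at 500 pg/mL final, and were incubated 18 hours at 37 degrees C. Viability was read by CellTiter-Glo luminescence. Media-only wells were set as complete cell-killing and DMSO as no toxicity.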
# TDP1 cell noCPT: qHTS for Inhibitors of human tyrosyl-DNA phosphodiesterase 1 (TDP1): qHTS in cells in absence of CPT; DT40 Tdp1-/- hTDP1 cells, no CPT, ATP luminescence, 48 h; Potency, µM (titrated, usually from 46.2 µM), for the others: top-dose activity change, negative = growth inhibition, hits mostly inhibitors; 15% of 420,000 active; AID 686978, 2013; also: % is scaled to controls: 0 for no effect and ±100 for the full control effect; nearly all actives have a fitted effect of over 55% in size
#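 Seeded 400 DT40-hTDP1 cells/well (vehicle DMSO, no 20 nM CPT); pinned compounds; ≥48 hr at 37 °C; CellTiter-Glo luminescence as viability measure.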
# Numbers without * were called inactive; ? = inconclusive; . = no result given. Calls follow the shape of the dose curve; as a rule, active = well fitted curve in the direction sought with a large enough effect; inconclusive = small, poorly fitted or top-dose-only effect, or another doubt; inactive = no such curve, though single readings can be large; an effect the other way counts as inactive or inconclusive. Potency is read from the fitted curve at half-maximal effect.
SMILES,TDP1 cell CPT,HT1080NT lethal,TGFb inhibitor,HT1080 IDH1KD tx,HepG2 viability,TDP1 cell noCPT
CCCN1CCC(=O)N([C@H](CSc2ccc(C)cc2)c2ccccc2)CC1,16.4µM*,-1.7%,-8.4%,-4.4%,-13.7%,8.2µM*
O=C(CCCCCn1c(=O)c2sccc2n(CC(=O)Nc2cc(C(F)(F)F)ccc2Cl)c1=O)NCc1ccccc1Cl,-27.5%,.,?,.,-12.3%,-27.7%
Cc1cc(=O)oc2cc(OCC(=O)OCC(=O)N3CCC(C)CC3)ccc12,-3.7%,-9.3%,26.2%,1.8%,71.9%,-12.8%
COc1ccc(CCNC(=O)CCn2c(=O)c3ccccc3n(Cc3c(C)cc(C)cc3C)c2=O)cc1OC,-0.6%,.,3.7%,.,-3.3%,-0.7%
CCC1C(c2ccccc2)N(C)C(c2ccccc2)CC1(O)c1ccccc1 (configuration not stated),?,?,?,16.4µM*,12.6µM*,23.1µM*
COCCNC(=O)C1CCN(S(=O)(=O)c2ccccc2)CC1,-8.4%,-11.5%,?,-8.4%,-18.4%,-12.4%
C[C@H](CO)N1C[C@H](C)[C@@H](CN(C)S(=O)(=O)c2ccccc2)Oc2c(NC(=O)Nc3ccc4c(c3)OCO4)cccc2C1=O,16.4µM*,0.7%,-7.1%,-3.8%,0.9%,?
CCOC(=O)N1CCN(/[N+]([O-])=N/Oc2ccc([N+](=O)[O-])cc2[N+](=O)[O-])CC1,.,.,?,.,-18.8%,.
O=C(Nc1ccccc1)c1cc(-c2ccccc2Cl)no1,16.4µM*,17.9%,-0.1%,13.3%,-4.8%,16.4µM*
CCOC(=O)c1ccc(CNc2ncnc3nc[nH]c23)cc1,3.98µM*,.,?,.,-10.3%,11.2µM*
Cc1ccccc1NN=Nc1nc2c([nH]1)c(=O)n(C)c(=O)n2C,-16.7%,-4.6%,-1.7%,-6.8%,-3.3%,-18.9%
COc1ccc(CN(C)C(=O)c2cc(S(=O)(=O)Nc3ccccc3F)ccc2C)c(OC)c1,-13.8%,0.6%,-13.8%,-0.4%,-9.5%,-29.5%
C[n+]1ccccc1/C=C/c1ccc(F)c(F)c1,-6.6%,-4.0%,-5.3%,-4.9%,-9.5%,-17.8%
CCCN1CCC(=O)N([C@H](CSc2ccccc2)c2ccccc2)CC1,12.6µM*,-7.6%,0.3%,-0.1%,1.3%,18.4µM*
O=C(C1=COCCO1)N1CCN(c2nc3ccc([N+](=O)[O-])cc3s2)CC1,9.2µM*,2.8%,4.9%,-1.9%,5.1%,5.17µM*
COc1ccc(-c2[nH]c(-c3ccc(C)cc3)nc2SCC(=O)NC2CCCC2)cc1,?,-16.4%,?,?,-29.4%,?
COc1ccc(OC)c(-c2nc(C(=O)NCC3CCCO3)cc3c2[nH]c2ccccc23)c1 (configuration not stated),18.4µM*,-11.6%,4.5%,-10.6%,-35.1%,20.6µM*
COc1ccc(-c2csc(NC(=O)c3cccc(N4C(=O)CCC4=O)c3)n2)cc1OC,4.11µM*,-6.5%,5.3%,3.0%,8.4%,20.6µM*
CC1(C)CC(=O)C2=C(C1)NC(=O)CC2,-2.7%,16.8%,4.2%,15.9%,14.0%,12.2%
O=C([C@@H]1C[C@@H](Sc2nc3ccccc3[nH]2)CN1Cc1c(F)cccc1F)N1CCOCC1,-13.0%,.,.,.,.,-17.4%
COc1ccc2cc(C3NC(=O)c4ccccc4N3)c(Cl)nc2c1 (configuration not stated),-18.1%,17.5%,-11.7%,8.1%,-25.8%,?
